Compounds without any hit were thinned out: in the full panel of roughly 83,000, 20% have a hit.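 Method: cells in 96-well plates; compound added at one concentration; 48 h incubation; percent growth measured; values under 10 scored active.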 Values without a mark were called inactive. The source made the active and inactive calls.
How the values were obtained:
Assay in all cases: NCI-60 one-dose screen, 48 h (100 = growth as untreated, 0 = no growth, -100 = all killed)
Conditions in all cases: 10 µM unless noted
DU-145 prostate = tested on: DU-145 prostate
K-562 leukemia = tested on: K-562 leukemia
MALME-3M melanoma = tested on: MALME-3M melanoma
MDA-MB-231 breast = tested on: MDA-MB-231 breast
RXF 393 renal = tested on: RXF 393 renal
SF-268 CNS = tested on: SF-268 CNS
SF-295 CNS = tested on: SF-295 CNS
SF-539 CNS = tested on: SF-539 CNS
UACC-257 melanoma = tested on: UACC-257 melanoma
M14 melanoma = tested on: M14 melanoma

SMILES	growth (DU-145 prostate)	growth (K-562 leukemia)	growth (MALME-3M melanoma)	growth (MDA-MB-231 breast)	growth (RXF 393 renal)	growth (SF-268 CNS)	growth (SF-295 CNS)	growth (SF-539 CNS)	growth (UACC-257 melanoma)	growth (M14 melanoma)
CN1CC(c2ccc(Br)cc2)C(C(=O)c2ccc(Br)cc2)C12C(=O)Nc1ccccc12 (stereo not given)	83.5%	44.8%	81.7%	81.7%	69.7%	69.5%	78.5%	90.5%	85.5%	76%
CN(C)Cc1ccc(NC(=O)c2cncc(C#Cc3cnc(N)c4ncccc34)c2)cc1C(F)(F)F	64.1%	-26.1% (active)	-6.72% (active)	-68.6% (active)	-49.1% (active)	55.9%	76.4%	58.4%	36.9%	-54.7% (active)
COc1cc(C=Nc2oc(-c3ccccc3)c(-c3ccccc3)c2C#N)cc(CN2CCCC2)c1O	108%	94.4%	117%	95.7%	111%	96.4%	98.5%	95.1%	107%	100%
CCOC(=O)c1cnn(CC(C)O)c1NC(=O)NCc1ccccc1C(F)(F)F (stereo not given)	105%	86.3%	101%	105%	111%	101%	92.6%	98.3%	89.7%	88.6%
CC1(C)N=C(N)N=C(N)N1c1cc(Cl)ccc1Cl	6.66% (active)	71.2%	125%	92.6%	78.7%	75.1%	51.5%	85.8%	94.7%	94%
CCCCCc1ccc(S(=O)(=O)Nc2cc(-c3csc(NC(C)=O)n3)ccc2N2CCN(C)CC2)cc1	75.8%	-32.6% (active)	-47.1% (active)	51.8%	33.3%	72%	49.9%	61.6%	-21.9% (active)	-52.4% (active)
C/C=C1/CN(CCCCC)CC[C@H]1C(=O)c1cc2ccccc2[nH]1	99%	69.6%	91.4%	88.5%	94.1%	89.8%	94.5%	98.9%	108%	90.2%
CN(C)c1ccc(/C=N\NC(=O)c2ccc3nc(-c4ccc(Cl)cc4)[nH]c3c2)cc1	85.4%	38.8%	11.8%	63.9%	77.4%	78.2%	31.3%	88%	100%	60.3%
O=S(=O)(N=C1C(Cl)=C(Cl)C(=NS(=O)(=O)c2ccccc2)C(Cl)=C1Cl)c1ccccc1	20.5%	65.6%	113%	98.8%	64.7%	87.1%	64.2%	109%	68.9%	94.1%
CCOC(=O)CC1CSC(N/N=C/c2ccc(F)c(Br)c2)=N1 (stereo not given)	103%	90.5%	101%	109%	111%	92.3%	96.8%	106%	103%	102%
Nc1c(Cl)cc(/C=C2\C=Cc3ccccc32)cc1Cl	97.8%	100%	119%	113%	103%	105%	115%	97.5%	98.3%	105%
O=C(OCc1ccc2c(Cl)cc(Cl)c(O)c2n1)N1CCN(C(=O)c2cc3ccccc3[nH]2)CC1	43.8%	19.9%	36.8%	44.7%	46.5%	24.3%	16.1%	39.8%	25.5%	16.9%
CSc1ccc(N2C(=N)C(=S)N(c3ccc(C)cc3)C2=O)cc1	104%	82%	94.4%	101%	113%	90.7%	96.1%	92.8%	99.7%	86.1%
CN1C(=O)/C(=C/c2ccc(C(=O)Nc3ncc(Cc4cc(Cl)ccc4Cl)s3)cc2)SC1=S	73.7%	54.7%	69.4%	75.7%	60.1%	71%	65.8%	79.8%	91.8%	46.5%

From PubChem BioAssay (NCI)
